DAX1 inh-1 – inhibits human nuclear receptor DAX1; P51843; HEK293 Gal4-DAX1 luciferase reporter, luminescence; inhibition, % at 6.75 µM; 340,000 compounds, 0.99% hits; AID 504766;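 active = inhibition above the mean over all tested compounds plus 3 SD, cut at about 4.2% in these data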;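 note: inhibition shows as a rise in luminescence from relieved DAX1 repression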
Target sequence (P51843 207-470 limits assumed): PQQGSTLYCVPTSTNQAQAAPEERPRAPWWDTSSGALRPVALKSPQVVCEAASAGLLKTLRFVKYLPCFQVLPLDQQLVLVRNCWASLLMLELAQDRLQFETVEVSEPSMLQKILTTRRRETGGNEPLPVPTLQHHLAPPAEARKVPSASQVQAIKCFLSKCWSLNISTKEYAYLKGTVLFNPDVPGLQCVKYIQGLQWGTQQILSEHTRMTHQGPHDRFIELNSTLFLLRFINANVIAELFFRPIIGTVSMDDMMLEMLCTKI
SMARCA2 act – increases SMARCA2 function in MMTV reporter cells; 370,000 compounds, 1% hits; activation, % at 9.1 µM; MG213 cells, MMTV-luciferase reporter, dexamethasone, overnight; in the data active = activation above about 7.8%
DAX1 inh-2 – inhibitors of DAX1 repression of SF-1 activated StAR promoter | inhibition, % at 6.8 µM | AID 652010 | 370,000 compounds, 1.1% hits | HEK293T StAR-luciferase reporter, SF-1/DAX-1 repression relief;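 active = inhibition above the mean over all tested compounds plus 3 SD, cut at about 3.6% in these data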;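 note: higher inhibition means more luminescence from relief of DAX-1 repression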
hgDAF-12 ag – hgDAF-12 agonism, primary luciferase screen; HEK293 GAL4-hgDAF12 UAS-luciferase reporter, agonist luminescence; normalized to butyrate control; 370,000 compounds, 1.8% hits; activation, % at 6.8 µM;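 active = activation above a cutoff set at the mean of all screened compounds plus 3 SD, cut at about 10% in these data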
ssDAF-12 act – activates DAF-12 receptor from parasite S. stercoralis | activation, % at 6.8 µM | AID 652126 | HEK293 ssDAF-12/GRIP1 lit1-tk-luc reporter, luminescence; % of 3 µM dafachronic acid response | 370,000 compounds, 1% hits;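 active = activation above the mean over all tested compounds plus 3 SD, cut at about 0.9% in these data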
hcDAF12 agonist – activates DAF-12 receptor from parasite H. contortus | HEK293 hcDAF-12 lit1-tk-luc reporter, luminescence; 0% DMSO, 100% Δ7-dafachronic acid | activation, % at 6.8 µM | AID 652067 | 370,000 compounds, 1.4% hits;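 active = activation above the mean of all tested compounds plus 3 SD, cut at about 5.5% in these data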
Each line names hits and unclear results; the compound was inactive in the other large screens. Sampled rows, rich in hits. Any-hit rate of the full collection: about 4.8%.

Cc1ccc(N/N=C(\C#N)C(=O)c2ccsc2)cc1	none
Cc1cccc(S(=O)(=O)N(C)C[C@@H]2OCc3cnnn3CCCC(=O)N([C@H](C)CO)C[C@H]2C)c1	none
O=C(NC1CCCCN(Cc2cccc(Cl)c2)C1=O)c1cccc(C(F)(F)F)c1 (stereo not given)	none (no result: DAX1 inh-1)
CCCc1cc(=O)oc2c3c(cc(OCC(=O)N4CCC[C@H]4C(=O)O)c12)OC(C)(C)CC3	DAX1 inh-1 4.5
O=C(c1cccs1)N1CCC(c2ccccc2)C1 (stereo not given)	hgDAF-12 ag 12.1
COC(=O)C1=C(C)N(Cc2cccc(C(F)(F)F)c2)C(=NCc2ccc(OC)cc2)NC1c1cccc(F)c1 (stereo not given)	none (no result: DAX1 inh-1)
COC(=O)N/N=C1\CCCc2c(C)cc(C)cc21	DAX1 inh-1 4.3
O=C(c1ccc2c3n(nc2c1)-c1ccccc1CO3)N1CCCCC1	hgDAF-12 ag 11, hcDAF12 agonist 6.5
Fc1cccc(Cc2c(-c3cccc(Cl)c3)nc3c4ccccc4ccn23)c1	none (no result: DAX1 inh-1)
O=C(NC(=S)NCc1nc2ccccc2[nH]1)c1ccccc1F	hcDAF12 agonist 6.3
O=C1NC(c2ccc(Br)cc2)c2c(-c3ccccc3)n[nH]c21 (stereo not given)	none (no result: DAX1 inh-1)
Cc1ccccc1OCCCC(=O)NCc1ccco1	DAX1 inh-1 4.4
CCOC(=O)c1ccc(NC(=O)NC2=NCCS2)cc1	hgDAF-12 ag 11.2
COC(=O)[C@H]1C[C@@]2(N3CCCCC3)c3ccccc3N(S(=O)(=O)c3ccccc3)[C@H]2N1	none (no result: DAX1 inh-1)
COC(=O)c1ccc(/C=C/c2ccc3cccc(OC(C)=O)c3n2)cc1	hgDAF-12 ag 12
Cc1ccc(S(=O)(=O)c2nc(-c3ccccc3)oc2NCCCN2CCOCC2)cc1	hgDAF-12 ag 11
O=C(NC(c1ccc(F)cc1)c1ccc2ccccc2n1)C1CCN(Cc2cccc(C(F)(F)F)c2)CC1 (stereo not given)	DAX1 inh-2 3.7 (no result: DAX1 inh-1)
CC1CCCCC12NC(=O)N(CC(=O)NCc1ccccc1)C2=O (stereo not given)	none
Cc1ccc(-n2c(Cn3ncc4ccccc4c3=O)n[nH]c2=S)cc1	ssDAF-12 act 1.3
C/C(=N/NC(=O)c1cccs1)c1cccc(NC(=O)C2CC2)c1	DAX1 inh-2 4.2, hgDAF-12 ag 13
N#CCC[C@@H]1CC[C@]2(CCCN(C(=O)C3CCCCC3)C2)O1	none (no result: DAX1 inh-1)
Cc1cccc(OCC(=O)Nc2ccc(C(=O)Nc3ccccc3C(=O)O)cc2)c1	none
CCOC(=O)c1c(C)nc2sc3c(=O)n(-c4ccc(C(C)=O)cc4)nnc3c2c1-c1ccc(OC)cc1	hcDAF12 agonist 7.0
C#CCN1CC(COc2ccccc2)OCCS1(=O)=O (stereo not given)	none (no result: DAX1 inh-1)
COc1ccc(NC(=O)COCC(=O)Nc2ccc(C)cc2)cc1	DAX1 inh-1 5.6
CCC(/C=C1\Sc2ccc(OC)cc2N1CCO)=C\c1sc2ccc(OC)cc2[n+]1CCO	none
COc1ccc(NC(=O)OCCN2CCCC23CCC(c2ccccc2)CC3)cc1 (stereo not given)	none (no result: DAX1 inh-1, SMARCA2 act, DAX1 inh-2)
O=C(COc1ccc(Cl)cc1)NNC(=O)c1ccc2c(=O)n3c(nc2c1)CCC3	DAX1 inh-2 4.1
CC12COC3(C(=O)Nc4ccccc4)CC1CCC32C (stereo not given)	none
O=c1[nH]ncn1-c1ccc(Br)cc1	DAX1 inh-1 5.2
CCOc1ccccc1Nc1cc(C)nc2nnnn12	ssDAF-12 act 1.0
COc1ccc(-c2coc3cc(OC)cc(O)c3c2=O)cc1	DAX1 inh-1 5.0
COc1ccc(NC(=O)COC(=O)CC2CCCC2)cc1	ssDAF-12 act 1.2
Cc1c(Cl)cccc1N1C(=O)CC(NNC(=O)c2cccnc2)C1=O (stereo not given)	none
CCN(C(=O)COC(=O)CCCc1nc2ccccc2s1)c1c(N)n(Cc2ccccc2)c(=O)[nH]c1=O	none
O=C(NC1CC1)C1=C[C@@H](c2c[nH]c3ccccc23)C[C@@H](OCc2ccc(CO)cc2)O1	hgDAF-12 ag 11
Cc1ccc(NC(=O)c2cc(C)no2)cc1	none
Cc1c(-c2nc(-c3ccc(C(C)(C)C)cc3)no2)n(C)oc1=O	hgDAF-12 ag 12, ssDAF-12 act 2.1, hcDAF12 agonist 5.7
COC(=O)[C@]12CCCCC=C1N(Cc1ccc(OC)cc1)C(=O)[C@@H]2CC(=O)NCCCN1CCCC1=O	none (no result: DAX1 inh-1)
S=C(SCc1nc(-c2ccc(Cl)cc2)no1)N1CCSCC1	none (no result: DAX1 inh-1)
CCC(CC)CN1CCC(CN2C(=S)NC[C@@H]2CC(C)C)CC1	DAX1 inh-2 3.7
COCC(C)NC(=S)Nc1ccccc1[N+](=O)[O-] (stereo not given)	ssDAF-12 act 2.4
CC(=O)Nc1ccc(NC(=O)CSc2nnc(NC(=O)C3CC3)s2)cc1	DAX1 inh-1 6.5
C[C@@H]1ON(C)[C@H]2C[C@H]3c4cc(-c5ccc(F)cc5)ccc4CCN3C[C@@H]12	ssDAF-12 act 0.9 (no result: DAX1 inh-1)
c1ccc(CCc2nc3ccccc3[nH]2)cc1	hgDAF-12 ag 13.1
COC(=O)[C@]12C[C@H](CC(=O)NCc3ccc(OC)c(OC)c3)C(=O)N(CCc3ccc(OC)c(OC)c3)C1=C[C@H](COCc1ccccc1)O[C@@H]2C	none (no result: DAX1 inh-1)
Cc1cc(C)cc(N(CC(=O)NC2CCC(C)CC2)S(=O)(=O)c2ccccc2)c1 (stereo not given)	none (no result: DAX1 inh-1)
Cc1cc(NC(=O)c2ccc3c(c2)C(=O)N(CC(C)C)C3=O)no1	none
Cc1csc(SCC(=O)N(C)CC(=O)Nc2ccc(F)cc2)n1	none (no result: SMARCA2 act, DAX1 inh-2, hgDAF-12 ag, ssDAF-12 act, hcDAF12 agonist)
Cc1cc(Nc2ccc(Cl)c(C(F)(F)F)c2)cc(=O)n1-c1ccc(Cl)c(C(F)(F)F)c1	none (no result: DAX1 inh-1)
c1ccc2sc(NC3=NCN(C4CCCCCC4)CN3)nc2c1	ssDAF-12 act 1.5
O=[N+]([O-])c1ccc(N/N=C/c2ccccc2)c(F)c1	hgDAF-12 ag 12
CCC1=NN2C(=N)/C(=C\c3cccn3-c3ccc(Br)cc3)C(=O)N=C2S1	DAX1 inh-1 4.7
CC(=O)Nc1ccc(NC(=O)c2ccccc2Br)cc1	none (no result: DAX1 inh-1)
CCCC[C@@H]1C(=O)N2N=Cc3cc4ccccc4cc3[C@H]2N2N=Cc3cc4ccccc4cc3[C@@H]12	none (no result: DAX1 inh-1)
O=C(N[C@H](Cc1ccccc1)C(=O)NCc1ccccn1)[C@H]1O[C@@H](n2ccc(=O)[nH]c2=O)[C@H](O)[C@@H]1O	none (no result: DAX1 inh-1)
COC(=O)c1ccc(NC(=O)C(=O)c2c[nH]c3ccccc23)cc1	ssDAF-12 act 1.8, hcDAF12 agonist 6.3
O=C(CCc1nnc(CCCc2ccccc2)o1)NCCc1ccco1	SMARCA2 act 7.8
CC(C)C(=O)Nc1cccc(C(=O)Nc2nnc(C(C)C)s2)c1	none
Cc1ccc(/C=N/NC(=O)c2n[nH]c3c2CCCC3)cc1	none (no result: DAX1 inh-1)
C/C(=N\OCc1ccc(C#N)cc1)c1ccccc1	hgDAF-12 ag 11
Cc1cccc(N2CCN(C(=O)c3ccccc3NC(=O)C3CC=CCC3C(=O)O)CC2)c1 (stereo not given)	DAX1 inh-1 4.4
COc1ccccc1NC(=S)N1CCC(C(=O)c2ccc(F)cc2)CC1	DAX1 inh-1 5.6
O=C(O)c1cccc(N2CCCC2=O)c1	none
CC(NC(=O)COC(=O)Cc1ccccc1[N+](=O)[O-])c1ccccc1 (stereo not given)	none
COc1ccc(N2CCCN(CC(=O)Nc3ccc(Cl)c(Cl)c3)CC2)cc1	none (no result: DAX1 inh-1)
CC(C)n1c(O)c(N=NC(=O)C2COc3ccccc3O2)c2ccccc21 (stereo not given)	ssDAF-12 act 1.1
CC(=O)Nc1ccc(CNc2ncnc3ccc(-c4c(C)noc4C)cc23)cc1	ssDAF-12 act 1.2, hcDAF12 agonist 6.3
